Experimental data taken from PubChem BioAssay AID2315 (National Center for Advancing Translational Sciences (NCATS), 2010).
The campaign covered roughly 290,000 compounds. About 27,000 (9.3%) were called active. This excerpt belongs to a sample that is enriched for actives. Values without a mark were called inactive. Rule as the data show it: active = inhibition mostly above about 28% (no sharp cut-off); inactive = mostly below about 43%.

assay: A qHTS for Small Molecule Inhibitors of Shiga Toxin; conditions: Vero cells, Shiga toxin protein synthesis inhibition reporter; at 38.7 µM, stronger effect = higher value; also: 0% is about no effect

Point of comparison: `O=C(NC(c1ccccc1)c1ccccc1)N1CCN(CCO)CC1`, inhibition 8.02%. Against it:
- COC(=O)c1sc(N2CCN(Cc3ccccc3)CC2)nc1N — lower, -8.35%
- Cc1ccc(CNCc2ccc3c(c2)OCO3)c(C)c1 — lower, -7.85%
- O=C(O)C1=NN(c2c(F)c(F)cc(F)c2F)C(=O)CC1 — lower, -10.3%
- COc1ccc(/C=C/C(=O)Nc2ccc3c(c2)OCCO3)cc1OC — higher, 35.4%
- CC(NC(=O)Nc1ccc2c(c1)OCO2)c1ccncc1 (configuration not stated) — higher, 19.2%
- O=C(/C=C/c1ccc2c(c1)OCO2)NCc1ccc(F)cc1 — higher, 26.5%
- COc1ccc(OC)c(/C=C/C(=O)OCC(=O)Nc2ccc3c(c2)OCCO3)c1 — lower, -11%
- Cc1ccc2nc(-c3ccccn3)cc(C(=O)Nc3ccc4c(c3)OCO4)c2c1 — lower, -7.35%
- CC(C)CNS(=O)(=O)c1ccc(C(=O)Nc2ccc3c(c2)OCO3)cc1 — lower, -14.7%
- CC(NS(=O)(=O)c1ccc(Cl)cc1)C(=O)Nc1ccc2c(c1)OCCO2 (configuration not stated) — lower, -5.73%
- CCc1c(C)sc(NC(=O)/C=C/c2ccc3c(c2)OCO3)c1C(=O)OC — lower, -7.04%
- COc1cccc(NC(=O)C2CCCN(c3ncnc4c3nc3n4CCCCC3)C2)c1 (configuration not stated) — lower, -3.78%
- Cc1ccc(N2CCN(C(=O)c3cccs3)CC2)c(C)c1 — higher, 8.46%
- CCc1ccc(OCC(=O)N(Cc2ccccc2)C2CCS(=O)(=O)C2)cc1 (configuration not stated) — lower, -3.9%
- CN(C)S(=O)(=O)c1cccc(C(=O)OCC(=O)N2CCCC2=O)c1 — lower, -2.45%
- CC(C(=O)NC1CCS(=O)(=O)C1)N1C(=O)/C(=C/c2ccc(Cl)cc2)SC1=S (configuration not stated) — lower, -2.44%
- COc1ccccc1CN1CCN(Cc2cc(OC)c(OC)cc2OC)CC1 — lower, 7.78%
- COc1ccc(CNS(=O)(=O)c2ccc(NC(=O)N3CCCCC3)cc2)cc1 — lower, 1.93%
- CC(C)C(=O)Nc1c2c(nn1-c1ccccc1)CSC2 — lower, -0.685%
- COc1cc2c(cc1OC)C(C)N(S(=O)(=O)c1cnc(Cl)c(Cl)c1)CC2 (configuration not stated) — lower, -3.13%
- CC(C)n1c(O)c(N=Nc2ccccn2)c2ccccc21 — higher, 11.1%
- O=C(c1ccc[nH]c1=S)N1CCN(S(=O)(=O)c2ccc(Br)cc2Cl)CC1 — lower, -6.76%
- CC(C)c1ccc(NC(=O)[C@@H](NC(=O)N2CC(=O)Nc3ccccc32)C(C)C)cc1 — lower, -1.19%
- COc1ccc(N(C(=O)c2snc(C(N)=O)c2N)C(C(=O)NC2CCCC2)c2ccco2)cc1OC (configuration not stated) — higher, 10.1%
- Cc1cnc(CN(C)C(=O)C2CCC(=O)N(CCc3cccc(F)c3)C2)[nH]1 (configuration not stated) — lower, -1.92%
- COc1ccc(-c2nc(SCC(=O)N3CCCC3)n[nH]2)cc1 — higher, 38.5%
- CCc1c(C)nc(SCC(=O)NC2CCCC2)[nH]c1=O — lower, -6.89%
- COc1ccc(S(=O)(=O)NC(C)c2ccccc2)cc1C(=O)N1CCCCC1 (configuration not stated) — lower, -7.47%
- Clc1cccc(Cl)c1OCCOCCNCc1ccccc1 — lower, 1.14%
- FC(F)(F)c1nnc2ccc(N3CCN(c4ccccc4)CC3)nn12 — lower, -8.76%
- Cc1cc(N2CCN(c3ccccc3)CC2)nc(N2CCOCC2)n1 — lower, -8.49%
- CCOc1ccc2[nH]c(=O)c(CN(CCCO)S(=O)(=O)c3ccc(F)cc3)cc2c1 — lower, -6.85%
- Cc1ccc(C(=O)NCC(=O)OCC(=O)NC2CCCCCCC2)cc1 — lower, -5.5%
- O=C1c2ccccc2C(=O)c2c1cccc2N1CCN(Cc2ccccc2)CC1 — higher, 47.7%
- NC(=O)CSc1nnc(NC(=O)c2ccc(Br)o2)s1 — higher, 15.2%
- CN(C)c1cccc(C(=O)N2CCC(n3nccc3NC(=O)C3CCOC3)CC2)c1 (configuration not stated) — lower, -1.93%
- CS(=O)(=O)c1ccc(Cl)c(NC(=O)Nc2ccccc2)c1 — higher, 38.5%
- Cc1c(NC(=O)Nc2ccccc2)cccc1[N+](=O)[O-] — lower, -38.1%
- COc1cc(NC(=O)C2=CC(c3ccc(C)cc3)=NS(=O)(=O)N2C)cc(OC)c1OC — lower, 7.86%
- Cc1[nH]c(C)c(S(=O)(=O)N2CCN(c3cccc(C(F)(F)F)c3)CC2)c1C(=O)N1CCCC1 — lower, -8.08%
- CCCCCCC(=O)N(O)C1CC(=O)N(c2ccccc2)C1=O (configuration not stated) — lower, -2.28%
- CCOc1ccc(N2C(=O)CC(N(CCc3ccc(OC)c(OC)c3)C(=S)Nc3ccccc3)C2=O)cc1 (configuration not stated) — higher, 9.09%
- CCc1nn(-c2cc(Oc3cccc4ccccc34)nc(-c3ccccc3)n2)c(N)c1C#N — lower, -16.3%
- COC(=O)c1ccc(/C=N\n2c(C)nnc2C)cc1 — higher, 8.68%
- CC1CCCC(C)N1/N=C/c1ccccc1OC(F)F (configuration not stated) — lower, -12.3%
- CCN(CC(=O)N1CCCC1)S(=O)(=O)c1ccc(F)cc1 — lower, -4.28%
- COC(=O)c1ccc(C(NC(=O)OCc2ccccc2)/C(C)=C/[C@@H](C)C(=O)NCc2ccc(OC)c(OC)c2)cc1 (some centres not stated) — lower, -13.4%
- Nc1cccc2c1C(=O)N(Cc1nnc(-c3ccccc3Br)o1)C2=O — higher, 18.9%
- Cn1cnnc1SCC(=O)NNC(=O)COc1ccc(Br)cc1 — lower, 1.38%

In the case of `Cc1cccc(NC(=O)/C=C/c2ccc3c(c2)OCO3)n1`, the inhibition is reported as 70.2% (active).
For `Cc1cccc(NC(=O)Nc2ccc3c(c2)OCO3)n1`, the inhibition was 76.3% (active).
In the case of `CNS(=O)(=O)c1ccc(NC(=O)Nc2ccc3c(c2)OCO3)cc1`, the inhibition is reported as 72.9% (active).
In the case of `COc1cccc(/C=C/C(=O)Nc2ccc3c(c2)OCCO3)c1`, the inhibition is reported as 70.9% (active).
With `Oc1oc(-c2ccccc2Br)nc1/C=N/c1ccccn1` the inhibition was 102% (active).
For `CCc1ccc(-c2nc(SCC(=O)NC3CCCC3)n[nH]2)cc1`, the inhibition was 22.7% (active).
For `Cc1cc(C)n(-c2nnc(N3CCN(c4ccccc4)CC3)nn2)n1`, the inhibition was 35.7% (active).
For `O=C1c2ccccc2C(=O)c2c1cccc2N1CCN(CCO)CC1`, the inhibition was 75.3% (active).
For `Cc1ccc(NC(=O)Nc2ccccc2)c(Br)c1`, the inhibition was 105% (active).
For `CCOc1ccc(N2C(=O)CC(N(O)c3ccccc3)C2=O)cc1` (configuration not stated), the inhibition was 100% (active).
For `COC(=O)c1ccc(/C=N/N2C(C)CCCC2C)cc1` (configuration not stated), the inhibition was 66.3% (active).
In the case of `Cn1cnnc1SCc1nnc(-c2ccccc2Br)o1`, the inhibition is reported as 58.3% (active).
